Experimental data from PubChem BioAssay.
Several values for one entry are separate records, joined by “and”; a condition that tells them apart may be missing. Identical values can stand only once. Records with an inconclusive call do not appear. Some structures have more than one record in an assay (separate samples or runs), and their calls can disagree. Activity calls are given as the source filed them.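 The calls were made as follows, unless noted: active = normalized viability below 100% at a tested concentration; inactive = the rest.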

Experiments:
[1] = viability loss in pontine glioma line – cell-based, SU-DIPG-XXV, MIPE5.0, CellTiter-Glo, qHTS, dose response (AID 1347065; cut-off not given, nearly all actives have AC50 up to about 26 µM;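 also: cells exposed to compound for 48 hours before ATP readout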); conditions: CellTiter-Glo ATP luminescence
[2] = growth inhibition of DIPG cells – cell-based, MIPE4.0 library, CellTiter-Glo luminescence, qHTS (AID 1347066; cut-off not given, nearly all actives have AC50 up to about 30 µM;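 also: cells exposed to compound for 48 hours before readout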); conditions: SU-DIPG-VI viability, CellTiter-Glo ATP luminescence
[3] = JHH-DIPG-1 glioma cell viability, MIPE5.0 library, CellTiter-Glo luminescence, qHTS (AID 1347067; cut-off not given, nearly all actives have AC50 up to about 26 µM;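 also: cells exposed to compound for 48 hours before readout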); conditions: JHH-DIPG-1 glioma viability, CellTiter-Glo ATP luminescence
[4] = growth inhibition of DIPG cells – cell-based, MIPE5.0 library, qHTS (AID 1347068; cut-off not given, nearly all actives have IC50 up to about 30 µM;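 as to IC50: cells exposed to compound for 48 hours before viability readout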); conditions: SU-DIPG-XXV viability
[5] = viability loss with induced miR-34 in A549 – imaging, A549 dox-inducible miR-34, nuclei and caspase counts, primary screen (AID 1347080;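 active = compounds whose cell count with miR-34 switched on is under 0.7 times the count with it off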); conditions: A549 miR-34 inducible, Hoechst nuclei count, 48 h
[6] = MELAS cybrid and Rieske KO viability enhancers – cell-based, MELAS cybrids, Rieske KO mouse fibroblasts, CellTiter-Glo, primary screen (AID 1508586;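 active = mean z-score across replicates of 1.96 or higher in either the MELAS or the Rieske mutant cell line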;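 also: z relative to plate mean and SD of compound and empty wells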); conditions: low glucose
[7] = blockers of cellular phospholipid synthesis – cell-based, LOPAC library, screen 4, primary screen (AID 1347384; call rule not given here); conditions: animal cells, phospholipid biosynthesis inhibition screen; at 10 µM
[8] = chitosan synthesis blockers in C. neoformans – flow cytometry, Cibacron Brilliant Red staining (AID 1347148; call rule not given here;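 also: compound exposure lasted three days at 37 degrees C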); conditions: Cryptococcus neoformans chitosan, stronger effect = lower value; at 10 µM unless noted
[9] = compounds altering HSF1 focus formation in cells – imaging, Selleck Cancer Library (AID 1347162; in the data active = plate-normalised HSF1 focus index below about 0.46); conditions: human cells, HSF1 nuclear foci imaging, at 10 µM; SSMD: measured here: HSF1 foci SSMD mean; cell count: measured here: cell number; plate-normalised HSF1 focus index: stronger effect = lower value
[10] = drug combination growth inhibition, ovarian cancer – cell-based, oncology-focused library, rucaparib conditional, profiling panel (AID 1508598); conditions: patient-derived ovarian cancer cells, CellTiter-Glo viability, 144 h, stronger effect = lower value
[11] = MELAS cybrid survival, CellTiter-Glo 48 h, stronger effect = higher value
[12] = Rieske KO mouse fibroblast survival, CellTiter-Glo 72 h

For `CCCc1cc(C(N)=S)ccn1`, the outcome [1] was “inactive”, the outcome [2] was “inactive” and the outcome [3] was “inactive”. For the same molecule, the outcome [4] was “inactive”, the fold change ([5]; stronger effect = lower value, cell number ratio, induced over uninduced) was 0.877 (inactive) and 0.879 (inactive) and the fold change ([5]; measured here: relative caspase fold change +Dox/-Dox) was 0.726 and 1.06. For the same molecule, the cell count ([5]; measured here: total cells with miR-34 induction, stronger effect = lower value) was 7890 and 9370, the cell count ([5]; measured here: total cells without miR-34 induction) was 8990 and 10700 and the z-score [6, 11] was -0.334 (inactive) and 1.02 (inactive) and 0.566 (inactive). The z-score [6, 12] was -0.0512 and 0.419 and 0.177.

For `COc1ccc(CCN(C)CCCC(C#N)(c2ccc(OC)c(OC)c2)C(C)C)cc1OC` (stereo unspecified), the outcome [1] was “inactive”, the outcome [2] was “inactive” and the outcome [3] was “inactive”. The outcome [4] was “inactive”, the outcome [7] was “inactive” and the z-score [6, 11] was -1.23 (inactive) and 0.18 (inactive) and -0.391 (inactive). For the same molecule, the z-score [6, 12] was -2.03 and 0.282 and -0.248.

For `CCCc1nc(C)c2c(=O)[nH]c(-c3cc(S(=O)(=O)N4CCN(CC)CC4)ccc3OCC)nn12`, the outcome [1] was “inactive”, the AC50 [2] was 8330 nM (active) and the outcome [3] was “inactive”. The outcome [4] was “inactive”, the z-score [6, 11] was -0.282 (inactive) and 1.61 (inactive) and 1.47 (inactive) and the z-score [6, 12] was -1.38 and 1.33 and 1.06.

In the case of `CCOC(=O)C(C)(C)Oc1ccc(Cl)cc1`, the outcome [1] is reported as “inactive”, the outcome [2] is reported as “inactive” and the outcome [3] is reported as “inactive”. The outcome [4] was “inactive”, the fold fluorescence [8] was 5.04 (inactive) and the outcome [7] was “inactive”. The z-score [6, 11] was 0.307 (inactive) and -1.09 (inactive) and the z-score [6, 12] was -0.506 and -1.36.

With `COc1cccc2c1C(=O)c1c(O)c3c(c(O)c1C2=O)C[C@@](O)(C(=O)CO)C[C@@H]3O[C@H]1C[C@H](N)[C@H](O)[C@H](C)O1` the AC50 [1] was 1180 nM (active), the AC50 [2] was 2350 nM (active) and the AC50 [3] was 1050 nM (active). The IC50 [4] was 7420 nM (active), the SSMD [9] was -18.3 and the cell count [9] was 7010. The plate-normalised HSF1 focus index [9] was 0.0593 (active), the z-score [6, 11] was 0.616 (inactive) and 7.1 (active) and the z-score [6, 12] was -1.64 and -0.526.

In the case of `N#Cc1ccc(C(c2ccc(C#N)cc2)n2cncn2)cc1`, the outcome [1] is reported as “inactive”, the outcome [2] is reported as “inactive” and the outcome [3] is reported as “inactive”. For the same molecule, the outcome [4] was “inactive”, the SSMD [9] was 2 and the cell count [9] was 6610. For the same molecule, the plate-normalised HSF1 focus index [9] was 1.1 (inactive), the z-score [6, 11] was -0.0811 (inactive) and 0.894 (inactive) and -0.0703 (inactive) and the z-score [6, 12] was -0.000166 and 0.656 and -0.338. For the same molecule, the viability ([10]; at 0.000305 µM, OCI-C5x cells, with rucaparib 10 µM, 100% = cells with rucaparib alone) was 117% (inactive), the viability ([10]; at 0.000305 µM, OCI-C5x cells, without rucaparib) was 101% (inactive) and the viability ([10]; at 0.000305 µM, OCI-P5x cells, with rucaparib 20 µM, 100% = cells with rucaparib alone) was 94% (active). For the same molecule, the viability ([10]; at 0.000305 µM, OCI-P5x cells, without rucaparib) was 91% (active), the viability ([10]; at 0.00122 µM, OCI-C5x cells, with rucaparib 10 µM, 100% = cells with rucaparib alone) was 116% (inactive) and the viability ([10]; at 0.00122 µM, OCI-C5x cells, without rucaparib) was 113% (inactive). For the same molecule, the viability ([10]; at 0.00122 µM, OCI-P5x cells, with rucaparib 20 µM, 100% = cells with rucaparib alone) was 104% (inactive), the viability ([10]; at 0.00122 µM, OCI-P5x cells, without rucaparib) was 94.3% (active) and the viability ([10]; at 0.00488 µM, OCI-C5x cells, with rucaparib 10 µM, 100% = cells with rucaparib alone) was 114% (inactive). For the same molecule, the viability ([10]; at 0.00488 µM, OCI-C5x cells, without rucaparib) was 107% (inactive), the viability ([10]; at 0.00488 µM, OCI-P5x cells, with rucaparib 20 µM, 100% = cells with rucaparib alone) was 104% (inactive) and the viability ([10]; at 0.00488 µM, OCI-P5x cells, without rucaparib) was 97.8% (active). For the same molecule, the viability ([10]; at 0.0195 µM, OCI-C5x cells, with rucaparib 10 µM, 100% = cells with rucaparib alone) was 117% (inactive), the viability ([10]; at 0.0195 µM, OCI-C5x cells, without rucaparib) was 112% (inactive) and the viability ([10]; at 0.0195 µM, OCI-P5x cells, with rucaparib 20 µM, 100% = cells with rucaparib alone) was 109% (inactive). The viability ([10]; at 0.0195 µM, OCI-P5x cells, without rucaparib) was 106% (inactive), the viability ([10]; at 0.0781 µM, OCI-C5x cells, with rucaparib 10 µM, 100% = cells with rucaparib alone) was 123% (inactive) and the viability ([10]; at 0.0781 µM, OCI-C5x cells, without rucaparib) was 102% (inactive). The viability ([10]; at 0.0781 µM, OCI-P5x cells, with rucaparib 20 µM, 100% = cells with rucaparib alone) was 106% (inactive), the viability ([10]; at 0.0781 µM, OCI-P5x cells, without rucaparib) was 105% (inactive) and the viability ([10]; at 0.313 µM, OCI-C5x cells, with rucaparib 10 µM, 100% = cells with rucaparib alone) was 117% (inactive). For the same molecule, the viability ([10]; at 0.313 µM, OCI-C5x cells, without rucaparib) was 106% (inactive), the viability ([10]; at 0.313 µM, OCI-P5x cells, with rucaparib 20 µM, 100% = cells with rucaparib alone) was 104% (inactive) and the viability ([10]; at 0.313 µM, OCI-P5x cells, without rucaparib) was 108% (inactive). The viability ([10]; at 1.25 µM, OCI-C5x cells, with rucaparib 10 µM, 100% = cells with rucaparib alone) was 107% (inactive), the viability ([10]; at 1.25 µM, OCI-C5x cells, without rucaparib) was 104% (inactive) and the viability ([10]; at 1.25 µM, OCI-P5x cells, with rucaparib 20 µM, 100% = cells with rucaparib alone) was 108% (inactive). For the same molecule, the viability ([10]; at 1.25 µM, OCI-P5x cells, without rucaparib) was 107% (inactive), the viability ([10]; at 5 µM, OCI-C5x cells, with rucaparib 10 µM, 100% = cells with rucaparib alone) was 113% (inactive) and the viability ([10]; at 5 µM, OCI-C5x cells, without rucaparib) was 128% (inactive). The viability ([10]; at 5 µM, OCI-P5x cells, with rucaparib 20 µM, 100% = cells with rucaparib alone) was 112% (inactive) and the viability ([10]; at 5 µM, OCI-P5x cells, without rucaparib) was 104% (inactive).
